Here are results for 80 molecules from PubChem BioAssay AID1259421 (Broad Institute, 2018).

Structures are written as SMILES. Several values for one entry are separate records, joined by “and”; a condition that tells them apart may be missing. Equal values may be shown once. Hit rate of the full screen: of about 6,400 compounds, about 610 (9.5%) were called active. Cut-off read from the data, not from the text of the source: active = activity change below about -70%; inconclusive = no clear call, values can overlap the other calls; inactive = above that. The full list was thinned out, with actives kept by preference. Where a structure was tested more than once in an assay, its records may differ in their call.

This experiment is described as follows: Toxoplasma gondii ME49Luc growth in HeLa cells, luciferase, no IFN-y, primary screen (AID 1259421). The settings on record: T. gondii ME49Luc in HeLa, 72 h, stronger effect = lower value, concentration not given here.
Turning to `CC#C[C@]1(O)CC[C@H]2[C@@H]3CCC4=CC(=O)CCC4=C3[C@@H](c3ccc(N(C)C)cc3)C[C@@]21C`, the activity change, negative = inhibition is -77.6% (active) and 19.9% (inactive). The figure for `C[C@@H]1CN(Cc2ccc(F)cc2)[C@@H](C)CN1C(=O)c1cc2c(C(=O)C(=O)N(C)C)cn(C)c2cc1Cl` is -1.84% (inactive). `Nc1ccn(C[C@@H](CO)OCP(=O)(O)O)c(=O)n1`: the activity change, negative = inhibition was -60.1% (inactive).

For the molecule `Nc1nnnn1-c1ccccc1`, the activity change, negative = inhibition was 6.66% (inactive).

`NCCC(O)(P(=O)(O)O)P(=O)(O)O`: the activity change, negative = inhibition is -2.86% (inactive).

As to `C[N+](C)(C)C[C@H](O)CC(=O)O`, the activity change, negative = inhibition was 9.13% (inactive).

`O=C(C[C@H]1NCCC[C@@H]1O)Cn1cnc2cc(Br)c(Cl)cc2c1=O`: the activity change, negative = inhibition is -86% (active). For `CC(C)C[C@@H](C(=O)N[C@H](C(=O)OC1CCCC1)c1ccccc1)[C@H](O)C(=O)NO` the value was -91.3% (active); for `CC(=O)OC1C(=O)C2(C)C(O)CC3OCC3(OC(C)=O)C2C(OC(=O)c2ccccc2)C2(O)CC(OC(=O)C(O)C(NC(=O)c3ccccc3)c3ccccc3)C(C)=C1C2(C)C` (stereo not given), -87.7% (active); for `CCCCN(CCCC)C(=O)CN1C[C@H](c2ccc3c(c2)OCO3)[C@@H](C(=O)O)[C@@H]1c1ccc(OC)cc1`, 2.8% (inactive). With `O=C(NC1CCN(Cc2ccccc2)CC1)c1ccc(I)cc1`, the activity change, negative = inhibition was 21.8% (inactive) and 21.3% (inactive).

With `Cc1cc(C#N)cc(C)c1Oc1nc(Nc2ccc(C#N)cc2)nc(N)c1Br`, the activity change, negative = inhibition was -89.7% (active).

As to `CCn1c(=O)n(C2=C(CO)CN(CC3CCCCCCC3)CC2)c2ccccc21`, the activity change, negative = inhibition is 12.4% (inactive) and -0.696% (inactive). Take `CC(C)C(NS(=O)(=O)c1ccc(-c2ccc(Br)cc2)cc1)C(=O)O` (stereo not given): the activity change, negative = inhibition is 9.87% (inactive). In the case of `Oc1c(Cl)cc(Cl)c2cccnc12`, the activity change, negative = inhibition was -83.9% (active) and -88% (active) and -90% (active). Regarding `OC[C@H]1O[C@@H](n2cnc3c(NC4CCCC4)nc(Cl)nc32)[C@H](O)[C@@H]1O`, the activity change, negative = inhibition is 3.31% (inactive).

`C=CC(C)(O)CC[C@@H]1[C@@]2(C)CCCC(C)(C)C2CC[C@@]1(C)O` (stereo not given in full): the activity change, negative = inhibition was 13.1% (inactive). The figure for `CCOC(=O)[C@H](CCc1ccccc1)N[C@@H](C)C(=O)N(CC(=O)O)C1Cc2ccccc2C1` is 7.2% (inactive). Regarding `Cc1ccc(S(N)(=O)=O)cc1`, the activity change, negative = inhibition is 13.5% (inactive). As to `O=S(=O)(O)c1ccc(-c2c3nc(c(-c4ccc(S(=O)(=O)O)cc4)c4ccc([nH]4)c(-c4ccc(S(=O)(=O)O)cc4)c4nc(c(-c5ccc(S(=O)(=O)O)cc5)c5ccc2[nH]5)C=C4)C=C3)cc1`, the activity change, negative = inhibition is -0.332% (inactive). For `Cc1ccc([N+](=O)[O-])cc1S(=O)(=O)N(C)C`, the activity change, negative = inhibition is 16.2% (inactive) and 6.9% (inactive). With `Nc1ncnc2c1ncn2[C@@H]1O[C@H](COP(=O)(O)OP(=O)(O)OP(=O)(O)OP(=O)(O)OC[C@H]2O[C@@H](n3cnc4c(N)ncnc43)C(O)C2O)C(O)C1O` (stereo not given in full), the activity change, negative = inhibition was -3.47% (inactive). With `CCNC(=O)/C=C/c1cccc(Br)c1`, the activity change, negative = inhibition is 53.2% (inactive). Consider `Oc1c(Br)cc(Br)c2cccnc12`, for which the activity change, negative = inhibition was -63.3% (inactive). For `Cc1cc(=O)c2c(O)c3c(O)cc(O)c4c5c(O)cc(O)c6c(O)c7c(=O)cc(C)c8c1c2c(c34)c(c65)c78` the value was -7.43% (inactive); for `CC1(C)CC[C@]2(C(=O)O)CC[C@]3(C)C(=CCC4[C@@]5(C)CC[C@@H](O)C(C)(C)C5CC[C@]43C)C2C1` (stereo not given in full), 10.1% (inactive); for `CC(C)[C@H](CO)Nc1nc(Nc2cccc(Cl)c2)c2ncn(C(C)C)c2n1`, -86% (active) and -72.5% (active). For `c1cc(OCCN2CCCCC2)cc(-c2n[nH]c3ccc(-c4ncn[nH]4)cc23)c1` the value was -32.3% (inactive).

`O=c1cc(-c2ccccc2)oc2c(O)c(O)ccc12`: the activity change, negative = inhibition was -85.8% (active). Turning to `CC(C)[C@](O)(c1ccc2cc(OC(F)F)c(OC(F)F)cc2c1)c1cn[nH]n1`, the activity change, negative = inhibition was 29.6% (inactive). Take `C[C@@H]1CC2C3C[C@H](F)C4=CC(=O)C=C[C@]4(C)[C@@]3(F)[C@@H](O)C[C@]2(C)[C@@]1(O)C(=O)CO` (stereo not given in full): the activity change, negative = inhibition was 1.95% (inactive). The figure for `O=C(O)C(=O)O.O=C(O)C(=O)O.O=C(O)C(=O)O.[Bi].[Bi]` is 12.7% (inactive). For the molecule `COC(=O)[C@H]1[C@H]2C[C@@H]3c4[nH]c5ccccc5c4CCN3C[C@H]2C[C@@H](OC(=O)c2cc(OC)c(OC)c(OC)c2)[C@@H]1OC`, the activity change, negative = inhibition is -2.54% (inactive). With `CN1C2CC[C@@H]1CC(OC(=O)[C@H](CO)c1ccccc1)C2` (stereo not given in full), the activity change, negative = inhibition is 5% (inactive). For `CSc1ccc2c(c1)N(CCC1CCCCN1C)c1ccccc1S2` (stereo not given) the value was 31.1% (inactive) and -16.1% (inactive); for `COc1cccc(OC)c1-c1cc(C(=O)NC2(C(=O)O)C3CC4CC(C3)CC2C4)nn1-c1ccc(C(=O)N(C)CCCN(C)C)cc1C(C)C` (stereo not given), -1.72% (inactive); for `O=C(O)[C@H](O)[C@@H](O)[C@H](O)[C@H](O)CO`, -60.2% (inactive). Take `Nc1nc(Cl)nc2c1ncn2[C@H]1C[C@H](O)[C@@H](CO)O1`: the activity change, negative = inhibition is -37.2% (inactive).

With `O=P(O)(O)OC[C@H]1OC(O)[C@H](O)[C@@H](O)[C@@H]1O` (stereo not given in full), the activity change, negative = inhibition was 7.08% (inactive). Take `CC(C)=CCCC(C)(OC1OC(COC2OC(CO)C(O)C2O)C(O)C(O)C1O)C1CCC2(C)C1C(O)CC1C3(C)CCC(OC4OC(CO)C(O)C(O)C4OC4OC(CO)C(O)C(O)C4O)C(C)(C)C3CCC12C` (stereo not given): the activity change, negative = inhibition is 4.49% (inactive). For the molecule `CCCS(=O)(=O)Nc1ccc(F)c(C(=O)c2c[nH]c3ncc(-c4ccc(Cl)cc4)cc23)c1F`, the activity change, negative = inhibition was -58.2% (inactive) and -67.7% (inactive). Take `CC(C)c1cc(C(=O)N2Cc3ccc(CN4CCN(C)CC4)cc3C2)c(O)cc1O`: the activity change, negative = inhibition was -63.5% (inactive). For `CNCCCCOc1ccccc1Cc1ccccc1`, the activity change, negative = inhibition is 17.6% (inactive) and 22% (inactive).

In the case of `C[C@H]1O[C@@H](n2cc(F)c(=O)[nH]c2=O)[C@H](O)[C@@H]1O`, the activity change, negative = inhibition was -95% (active).

In the case of `CCCCCCCCCCCCCCCCCCCCCC(=O)Nc1ccn([C@@H]2O[C@H](CO)[C@@H](O)[C@@H]2O)c(=O)n1`, the activity change, negative = inhibition is 8.14% (inactive).

On to `CN1CCN(S(=O)(=O)c2ccc(-c3cnc(N)c(C(=O)Nc4cccnc4)n3)cc2)CC1`, for which the activity change, negative = inhibition was -77.6% (active). For the molecule `CN(C)C(=S)SC(=S)N(C)C`, the activity change, negative = inhibition is 39.1% (inactive). With `COc1cc2ncc(-c3ccccc3)nc2cc1OC`, the activity change, negative = inhibition was -82.6% (active). `O=C(O)CN1C(=O)c2cccc3cccc(c23)C1=O`: the activity change, negative = inhibition was 4.44% (inactive) and 1.05% (inactive). Regarding `CC(=O)NC1[C@@H](O)OC(CO)[C@@H](O)[C@H]1O` (stereo not given in full), the activity change, negative = inhibition is 16% (inactive). For `COc1ccc(-c2cc(=O)c3c(O)c(OC)c(O[C@H]4O[C@H](CO[C@@H]5O[C@@H](C)[C@H](O)[C@@H](O)[C@H]5O)[C@@H](O)[C@H](O)[C@H]4O)cc3o2)cc1`, the activity change, negative = inhibition was 15.1% (inactive). For `COC(=O)C1=C(C)NC(C)=C(C(=O)OCCN(C)Cc2ccccc2)C1c1cccc([N+](=O)[O-])c1` (stereo not given) the value was 31.7% (inactive) and 1.2% (inactive). For `Cc1cccc(C2CN(C)CCc3c2cc(O)c(O)c3Cl)c1` (stereo not given), the activity change, negative = inhibition was -3.35% (inactive). In the case of `NC1=N[C@@]2(c3cc(NC(=O)c4ccc(F)cn4)ccc3F)COC[C@@H]2CS1`, the activity change, negative = inhibition was -4.81% (inactive). As to `Nc1nc2c(nc(Br)n2[C@@H]2O[C@@H]3COP(=O)(O)O[C@H]3[C@H]2O)c(=O)[nH]1`, the activity change, negative = inhibition is 7.36% (inactive).

Consider `COc1cc(O)ccc1C(C)=O`, for which the activity change, negative = inhibition is -6.96% (inactive). As to `CC1C(=O)C(=O)[C@@H]2O[C@@H]2C1=O` (stereo not given in full), the activity change, negative = inhibition was 7.42% (inactive). The figure for `O=C1Nc2ccc(Br)cc2/C1=C/c1cc2c([nH]1)CCCC2` is 13.6% (inactive); for `NS(=O)(=O)c1cc2c(cc1Cl)NC(CC1CCCC1)NS2(=O)=O` (stereo not given) it is 18.7% (inactive). The figure for `C#CC1(OCC(O)CN2CCN(c3ccccc3OC)CC2)CCCCC1` (stereo not given) is 9.69% (inactive); for `CC(=O)[C@H]1CCC2C3C[C@H](C)C4=CC(=O)CC[C@]4(C)C3[C@@H](O)C[C@@]21C` (stereo not given in full) it is -2.39% (inactive); for `Cc1ccc(C(=O)N(CCCN)[C@@H](c2nc3cc(Cl)ccc3c(=O)n2Cc2ccccc2)C(C)C)cc1` it is -72.6% (active). With `CN(C)c1ccc(C(=O)NCCCCCCC(=O)NO)cc1`, the activity change, negative = inhibition is -59.9% (inactive) and -86.2% (active) and -94.9% (active). Regarding `C[C@@H]1CC[C@H]2[C@@H](C)C(O)O[C@@H]3O[C@]4(C)CC[C@@H]1[C@]32OO4` (stereo not given in full), the activity change, negative = inhibition was -85.4% (active).

On to `Cc1occc(=O)c1CC=O`, for which the activity change, negative = inhibition was 1.36% (inactive).

For `Cc1noc(-c2ccc(CSCCC(=O)O)cc2)c1NC(=O)OC(C)c1ccccc1Cl` (stereo not given), the activity change, negative = inhibition was 13.3% (inactive). As for `CCCNC(=O)Nc1ccc(Oc2ncnc3cc(OC)c(OC)cc23)cc1Cl`, the activity change, negative = inhibition is 6.99% (inactive). For `O=C(O)CN1CCN(CC(=O)O)CCN([C@H](CO)C(O)CO)CCN(CC(=O)O)CC1.[Gd]` (stereo not given in full) the value was 8% (inactive). The figure for `COc1cc(Nc2ncc(F)c(Nc3ccc4c(n3)N(COP(=O)(O)O)C(=O)C(C)(C)O4)n2)cc(OC)c1OC` is -77% (active); for `CCC(CC)(CC(=O)Nc1cccc(/C=C/c2nc(C3CCC3)cs2)c1)C(=O)O` it is 41.5% (inactive). On to `C[C@]12CCC3c4ccc(OC(=O)c5ccccc5)cc4CCC3C1CCC2=O` (stereo not given in full), for which the activity change, negative = inhibition is -55.9% (inactive). The figure for `Cc1csc(-c2nnc(Nc3ccc(Oc4ncccc4-c4ccnc(N)n4)cc3)c3ccccc23)c1` is -85.1% (active); for `COc1ccc(NC(=O)c2ccc(-c3ccc(-c4noc(C)n4)cc3C)cc2)cc1OCCN(C)C` it is -53.8% (inactive) and -87.8% (active). As for `CCC(=O)OCC(=O)C1(OC(=O)CC)[C@H](C)C[C@H]2C3[C@H](Cl)CC4=CC(=O)C=C[C@]4(C)[C@H]3[C@@H](O)C[C@@]21C` (stereo not given in full), the activity change, negative = inhibition was 11.6% (inactive). Turning to `Nc1ncnc2c1ncn2[C@@H]1O[C@H](CO)[C@@H](O)[C@@H]1O`, the activity change, negative = inhibition is -51.5% (inactive). For `CCN(CC)CCCC(C)Nc1nc(C)cc(Nc2ccc3nc(C)cc(N)c3c2)n1` (stereo not given) the value was -14.9% (inactive); for `Cc1c(N(C)C)c(=O)n(-c2ccccc2)n1C`, 13% (inactive).

With `O=C1CC2(CCCC2)CC(=O)N1CCCCNCC1COc2ccccc2O1` (stereo not given), the activity change, negative = inhibition was 21% (inactive) and 7.16% (inactive).

With `NC(=O)CCCCn1ccc(NC(N)=NCC(F)(F)F)n1`, the activity change, negative = inhibition was 4.57% (inactive) and 3.01% (inactive). The figure for `CON=C1C[C@]2(C[C@@H]3C[C@@H](C/C=C(\C)C[C@@H](C)/C=C/C=C4\CO[C@@H]5[C@H](O)C(C)=C[C@@H](C(=O)O3)[C@]45O)O2)O[C@H](/C(C)=C/C(C)C)[C@H]1C` is -67.7% (inactive).
